The numbers were not newly measured in PubChem BioAssay AID977610, which cites them from elsewhere.

The structures appear in SMILES notation. The campaign covered roughly 3,600 compounds. About 3,600 (100%) were called active. No cut-off is given here; in the data, nearly all actives have Ki up to about 18000 µM. The set was probably picked from earlier hits. The list shows a part of the results. Numbered stars: 1 amine (or outer) side, 2 acyl side, 3 side chain; on linkers, the order of the positions; unused ones are H or OH. Square brackets hold non-standard residues; d marks the D form. Peptide text beside a SMILES is read from it. * marks the point of attachment. Orn(CH(NH2)2) = NC(N)NCCC[C@H](N)C(=O)O; X2 = O=C([C@H]1CCC[C@@H]1N[*:1])[*:2]; X1 = N[C@H]1CNC[C@@H]1C(=O)*; β3hL = CC(C)C[C@H](N)CC(=O)O

A short description of this data set: PubChem AID 977610. Conditions: PDB protein-ligand complexes, literature Ki.

As for `Nc1ncnc2c1ncn2[C@@H]1O[C@H](CO[P+](O)(O)OCC=CCC[C@@H]2SC[C@@H]3NC(=O)N[C@@H]32)[C@@H](O)[C@H]1O`, the Ki – broadly, a dissociation constant, usually derived from enzyme kinetics or from competition with a known ligand – (protein: Biotin-[acetyl-CoA-carboxylase] ligase, PDB entry 4dq2) is 0.03 µM (active).

For the compound `Cc1ccc2oc(=O)n(CCCCn3cc(CCCCC[C@@H]4SC[C@@H]5NC(=O)N[C@@H]54)nn3)c2c1`, the Ki (protein: Biotin ligase, PDB entry 3v7s) is 0.09 µM (active).

Consider `Nc1ncnc2c1ncn2[C@@H]1O[C@H](CO[P+](O)(O)O[P+](O)(O)C[P+](O)(O)O)[C@@H](O)[C@H]1O`, for which the Ki is 200 µM (active) (protein: ATP-BINDING CASSETTE SUB-FAMILY B MEMBER 10, PDB entry 4ayx) and 200 µM (active) (protein: ATP-BINDING CASSETTE SUB-FAMILY B MEMBER 10 MITOCHONDRIAL, PDB entry 4ayt).

Take `Nc1ncnc2c1ncn2[C@@H]1O[C@H](CO[P+](O)(O)O)[C@@H](O)[C@H]1O[P+](O)(O)O`: for the setting “protein: Aspartate-semialdehyde dehydrogenase ASADH, PDB entry 4r3w”, the Ki is 1000 µM (active).

Turning to `CC1(C)O[C@@H]2[C@H](O1)[C@@H](Cn1cc(CCCCC[C@@H]3SC[C@@H]4NC(=O)N[C@@H]43)nn1)O[C@H]2n1cnc2c(N)ncnc21`, the Ki (protein: Biotin ligase, PDB entry 3v7c) was 1.83 µM (active).

`O[C@@H]1[C@H](O)[C@@H](CO[P+](O)(O)O)O[C@H]1n1cnc2c(-c3ccc4ccccc4c3)ncnc21`: the Ki by setting is: (protein: 2'-deoxynucleoside 5'-phosphate N-hydrolase 1 DNPH1, PDB entry 4p5e) 2.8 µM (active); (protein: 2'-deoxynucleoside 5'-phosphate N-hydrolase 1 DNPH1, PDB entry 4p5d) 1.5 µM (active).

As for `O=C(N[C@@H](CCCCNC(=O)c1ccc(I)cc1)C(=O)O)N[C@@H](Cc1ccco1)C(=O)O`, the Ki (protein: Glutamate carboxypeptidase 2 GCPII, PDB entry 4oc3) is 0.0053 µM (active).

As to `O=C(N[C@@H](CCCCNC(=O)c1ccc(I)cc1)C(=O)O)N[C@@H](Cc1ccncc1)C(=O)O`, the Ki (protein: Glutamate carboxypeptidase 2 GCPII, PDB entry 4oc4) was 0.105 µM (active).

`O=C(N[C@@H](CCCCNC(=O)c1ccc(I)cc1)C(=O)O)N[C@@H](C[C@H]1CO1)C(=O)O`: under “protein: Glutamate carboxypeptidase 2 GCPII, PDB entry 4oc1”, the Ki is 0.254 µM (active).

As for `O=C(N[C@@H](CCCCNC(=O)c1ccc(I)cc1)C(=O)O)N[C@H](C(=O)O)c1ccc(O)cc1`, where the note is “protein: Glutamate carboxypeptidase 2 GCPII, PDB entry 4oc5”, the Ki is 0.085 µM (active).

`C#CC[C@H](NC(=O)N[C@@H](CCCCNC(=O)c1ccc(I)cc1)C(=O)O)C(=O)O`: the inhibition constant (Ki) (protein: Glutamate carboxypeptidase 2 GCPII, PDB entry 4oc2) was 0.0053 µM (active).

Turning to `O=C(N[C@@H](CCCCNC(=O)c1ccc(I)cc1)C(=O)O)NC1(C(=O)O)CC1`, the Ki (protein: Glutamate carboxypeptidase 2 GCPII, PDB entry 4oc0) is 0.318 µM (active).

In the case of `CSCC[C@H](NC(=O)[C@H](CC(C)C)NC(=O)CNC(=O)[C@H](Cc1ccccc1)NC(=O)[C@H](Cc1ccccc1)NC(=O)[C@H](CCC(N)=O)NC(=O)[C@H](CCC(N)=O)NC(=O)[C@@H]1CCCN1C(=O)[C@H](CCCCN)NC(=O)[C@@H]1CCCN1C(=O)[C@@H](N)CCCNC(N)N)C(=O)O`, the Ki runs as follows: (protein: Substance-P receptor, PDB entry 2ks9) 9020 µM (active); (protein: Substance-P receptor, PDB entry 2ksa) 871 µM (active); (protein: Substance-P receptor, PDB entry 2ksb) 754 µM (active).

For `CSCC[C@H](NC(=O)[C@H](CC(C)C)NC(=O)[C@H](CC(C)C)NC(=O)[C@@H]1CCCN1C(=O)[C@@H](N)Cc1cnc[nH]1)C(=O)N[C@@H](CCCNC(N)N)C(=O)N[C@@H](CC(C)C)C(=O)N[C@@H](CC(C)C)C(=O)N[C@@H](Cc1cnc[nH]1)C(=O)N[C@@H](Cc1cnc[nH]1)C(=O)N1CCC[C@H]1C(=O)N[C@@H](CO)C(=O)O` (H-HPLLM[Orn(CH(NH2)2)]LLHHPS-OH), the Ki (protein: Estrogen receptor beta, PDB entry 4j26) is 3.64 µM (active).

As for `CC(C)C[C@@H](CC(=O)NCC(=O)N[C@@H](CC(=O)O)C(=O)N[C@@H](C)C(=O)N[C@@H](Cc1ccccc1)C(=O)N[C@@H](CC(N)=O)C(=O)N[C@@H](CCCNC(N)N)C(N)=O)NC(=O)[C@H](CCCCN)NC(=O)[C@H]1CCC[C@@H]1NC(=O)[C@H](CC(C)C)NC(=O)[C@H]1CCC[C@@H]1NC(=O)[C@H](CCCNC(N)N)NC(=O)[C@H]1CCC[C@@H]1NC(=O)[C@H](C)NC(=O)[C@H]1CNC[C@@H]1N` (X1-A[X2][Orn(CH(NH2)2)][X2]L[X2]K[β3hL]GDAFN[Orn(CH(NH2)2)]-NH2), where the note is “protein: Apoptosis regulator Bcl-XL, PDB entry 3fdm”, the Ki is 0.002 µM (active).

`CC[C@H](C)[C@H](NC(=O)[C@H](CCCCN)NC(=O)[C@@H]1CCCN1C(=O)[C@@H](N)CCCNC(N)N)C(=O)N1CCC[C@H]1C(=O)N1CCC[C@H]1C(=O)O` (H-[Orn(CH(NH2)2)]PKIPP-OH): under “protein: ANGIOTENSIN-CONVERTING ENZYME, ANCE, PDB entry 4aa2”, the Ki is 107 µM (active).
